Whole data set: some 33,000 sequences, median “E-score (-0.5 to 0.5)” near -0.012, cut for the highest 2% near 0.27. Shown is part of a subset that was picked to be rich in the highest values.
These sequences were tested against T1, Vhr1 (UniProt P40522) (assay: PBM E-score (8-mer binding enrichment) (E-score (-0.5 to 0.5)); higher = stronger / more preferred TF binding). Details: protein concentration: 200 nM; construct: GST-full length.
T1 sequence: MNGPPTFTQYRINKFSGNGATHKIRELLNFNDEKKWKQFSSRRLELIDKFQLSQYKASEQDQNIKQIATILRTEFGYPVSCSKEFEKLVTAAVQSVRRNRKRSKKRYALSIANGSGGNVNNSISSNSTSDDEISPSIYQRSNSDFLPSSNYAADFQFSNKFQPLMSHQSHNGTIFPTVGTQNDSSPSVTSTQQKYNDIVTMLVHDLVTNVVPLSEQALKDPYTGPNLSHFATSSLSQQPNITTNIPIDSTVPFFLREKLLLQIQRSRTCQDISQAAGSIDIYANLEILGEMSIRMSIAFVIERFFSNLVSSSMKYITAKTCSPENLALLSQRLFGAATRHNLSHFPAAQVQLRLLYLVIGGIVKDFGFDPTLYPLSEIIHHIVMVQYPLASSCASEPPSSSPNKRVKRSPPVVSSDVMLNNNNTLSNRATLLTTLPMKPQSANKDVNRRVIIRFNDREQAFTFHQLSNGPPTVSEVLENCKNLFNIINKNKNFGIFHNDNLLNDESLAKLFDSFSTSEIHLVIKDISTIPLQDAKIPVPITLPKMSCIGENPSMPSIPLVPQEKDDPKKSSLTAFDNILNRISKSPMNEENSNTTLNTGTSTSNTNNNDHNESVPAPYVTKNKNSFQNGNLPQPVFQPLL
Summary of the method: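 Yeast transcription factors carrying a GST tag, as full-length proteins or DNA-binding domains, were produced by PURExpress in vitro transcription/translation. About 100-200 nM protein was applied to universal all-10-mer Agilent arrays, double-stranded by primer extension on fresh or once-stripped slides. Bound protein was detected with fluorescent anti-GST, and scans were normalised with masliner. The Universal PBM Analysis Suite gave each ungapped eight-base word, pooled with its reverse complement, an E-score, a modified Wilcoxon-Mann-Whitney statistic.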

Sequence | PBM E-score
CGAATCAA | 0.127
ACCATGAT | 0.219
CCGTGCCG | -0.00022
GATCATGA | 0.197
CCATTCAG | -0.0511
CTGAACCA | 0.245
AACATCTA | -0.152
AAGGAGTC | 0.203
ATAGTCAA | 0.165
ACACACTC | 0.293
AAGCTAGT | -0.0022
AAGACTCG | 0.0518
CATACTAG | 0.238
CTAGTCAG | 0.247
AACAGCCG | -0.0956
CTGTGTAA | 0.134
GCCACCAC | -0.0307
ATGAGTCC | 0.389
ATGAACCG | 0.0189
CTTTGGCC | -0.254
AACGACTT | -0.216
ATGATATC | 0.0491
CCATCTGC | 0.0983
ACAGTATG | 0.277
ACTCACGG | 0.352

Sequence | PBM E-score
CTCAATCA | 0.33
ACATCATC | 0.166
CTTAATCA | 0.214
CATCATGG | 0.152
AAGACCGG | -0.166
CTGGTAGA | 0.0523
GATATGCA | -0.0288
GCTCACAC | 0.148
GAATCACC | 0.392
GGCGTTAC | -0.119
CAACATGA | 0.3
CAGTCGCA | 0.0715
AGGCTGGC | 0.00081
CTGATTGC | 0.035
AATCACGG | 0.259
GAAGCACA | -0.00604
ACATGACG | -0.0758
CGGTCACA | 0.0193
TGATGGAA | 0.0625
ATCACTGC | 0.289
CGGAACCA | 0.343
ACGGAGTA | 0.0079
GCCGCCCC | 0.0606
CGCGGGCA | 0.287
AGACTCAA | 0.214

Sequence | PBM E-score
AGTCGCGC | 0.374
CATGGAGG | -0.101
GGAATACA | 0.0161
ATGACTCG | 0.457
CTCATGAG | 0.0895
ACTCCGAA | 0.116
ATTCTGGG | -0.107
CGGACTAA | 0.102
CCAACGCC | -0.203
AGTCATTA | 0.368
ACCGATTC | -0.0343
CATGGTTC | 0.364
ATGACGCG | 0.162
GAAGAAAA | -0.221
CTCCATCC | -0.162
ATAGCATG | -0.034
CATGGAGA | 0.155
CGGGGTCC | -0.227
GTCACAGA | 0.157
GCAGCTCA | -0.254
CGCACACA | 0.134
CTAAGCCA | -0.0787
AAAGGTCA | -0.173
GTAATGTA | -0.131
ACGACGCC | -0.036

Sequence | PBM E-score
AATCATAC | 0.4
GCGGGTGA | 0.293
GGTTTCTA | -0.122
AATTAGTA | 0.146
CATGACGA | 0.22
GCTAATCA | 0.262
ACTCAACG | 0.171
ATGCTTGA | 0.0306
CCAGCGAG | 0.181
AGGGTGGG | 0.282
CCTAGTAC | 0.0265
GTGAGCCA | 0.355
CATCATCC | 0.119
AATCACAC | 0.316
ATCAATCA | 0.248
ATATCTGC | 0.104
CACAGCCG | 0.281
TTGGTAAA | -0.12
GGGAGTCA | 0.47
ATGATTTA | 0.295
CCGCATGA | 0.146
CCTCCGAC | -0.0621
CATGTCTA | 0.0965
CGACTCCG | 0.391
GTACACAC | 0.261

Sequence | PBM E-score
AGGAGTGG | 0.0494
ATTCATTG | 0.0738
ATGATATA | 0.0327
CACTGCCG | 0.173
ATGATTAC | 0.391
ATTCACGC | 0.117
ACAAGAGT | 0.108
GTTAGTCA | 0.43
GGGGCCCA | -0.0152
TAGAAGGA | -0.332
CGATCGCA | 0.178
AACGACTC | 0.292
AAAATTCA | -0.128
CCTCGGCA | -0.129
CGTGTCTA | 0.124
CAATCAGA | -0.0178
AATTCACG | -0.0883
AGGATCTC | -0.119
ACTGCAGA | -0.0788
GCTGACTA | 0.324
CCACTCGA | 0.0905
ACGGGTCA | -0.077
CGTAATGA | 0.0462
ATCATGGC | 0.143
ATCCAAGC | 0.0358

Sequence | PBM E-score
CCGGACTA | 0.108
TACTGCAA | -0.0559
CCCATGAC | 0.332
GCACTTTA | -0.249
GAACCTGA | 0.0239
CGGCCGAA | 0.185
CCTGATGC | -0.0265
GAGCGAAA | 0.0518
GCATCCAC | 0.0832
ATTAGTTA | 0.143
ACTAAACG | -0.0382
CTGATTAA | 0.191
CCACTCAC | 0.177
AATGATAA | 0.106
GAGGGCTA | -0.228
CTGGTATC | 0.0298
GATCAGTA | 0.121
GATGATGA | 0.144
AGGTTCAA | 0.0239
GAAGATCA | -0.185
CAGGAATG | 0.0121
CACCTAGA | -0.0265
CCACTCGG | -0.147
ATGCCAGG | 0.0307
CCTATGAC | 0.0237

Sequence | PBM E-score
ACCGCGCG | 0.336
TATAGTCA | 0.318
AGAGTCCG | -0.0962
CGTCATCA | 0.0722
ACTCACAG | 0.325
GCTCATAA | 0.0821
AATTAGTC | 0.29
GAGGTATA | 0.113
AATTTAGG | 0.0535
ATGATTAA | 0.264
GGTCACCA | -0.102
ACTTCTTG | -0.106
AGAGCACG | 0.00968
AGTCATAG | 0.407
CGAGTCCG | 0.286
CGAGTCAC | 0.467
ACATGTGC | 0.117
CACAATGG | 0.176
AGCTCTAA | -0.127
GCCCCTCC | 0.331
AACCAACT | 0.0869
ACTCTTTC | -0.172
GGTCGGCA | -0.138

Reference: the supplement of paper PMC3334620
